# Reference: PubChem BioAssay AID485284 (NMMLSC, 2010)
# Results with a measured potency or affinity are listed apart.
# Assay: loss of vesicle association with mouse CD8+ T cells – mouse 2C CD8+ T cells, flow cytometry, dose response (AID 485284);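 also: drosophila derived vesicles carrying Ld MHC with QL9 peptide plus B7-1 and ICAM-1; vesicle binding seen as anti-B7-1 PE fluorescence on CD8 gated cells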
# Details: 2C mouse CD8+ T cell-exosome binding; at 45 µM (top of the series)
row,SMILES,"binding remaining, % of control [%]"
1,COC(=O)C1=C(c2ccc(F)cc2F)C[C@@H]2CC[C@H]1N2C(=O)NCCNC(C)=O,107
2,COC(=O)C1=C(c2c(C)noc2C)C[C@@H]2CC[C@H]1N2C(=O)NCCOc1ccccc1Cl,124
3,Cc1sc2ncnc(NCC(C)(C)N3CCOCC3)c2c1C,133
4,O=C(Nc1ccc(Cl)cc1)O/N=C(\c1ccccc1)c1ccccn1,85.8
5,COc1ccc2c3c1OC1[C@H](O)CCC4[C@@H](C2)N(C)CC[C@]314 (stereo partly specified),230
6,CC(C)(O)C(=O)Nc1ccc([N+](=O)[O-])c(C(F)(F)F)c1,166
